CSC inhib: blocks cancer stem cells; cancer stem cell-like cells viability, luminescence; inhibition, % at 7.5 µM; 1.1% of 300,000 active; in the data active means inhibition above about 75%; inconclusive means no clear call, values can overlap the other calls; tested in HMLE shEcad cells
Gli-Sufu block: blocks Gli-Sufu signaling in a luciferase reporter. Sufu-KO-LIGHT fibroblasts, Gli luciferase reporter luminescence. inhibition, % at 5 µM. 0.74% of 340,000 active. AID 588413;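 active means inhibition above about 55%, limit read from the data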;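 further: 0% = DMSO-treated cells and 100% = wells with medium but no cells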
Shn3 inh set2: Schnurri-3 reporter inhibition in Clone20 osteoblasts | Clone20 osteoblast Shn3 3'UTR firefly luciferase, 24 h | inhibition, % at 12.5 µM | 0.52% of 360,000 active | AID 588674;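 active means mean inhibition of at least 75% with every replicate also reaching 75%; inconclusive means mean inhibition at least 75% but some replicate below; inactive means mean inhibition below 75%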;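 further: 0% = median of neutral control wells and 100% = pilot-screen positive control compound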
Beta cell apopt: blocks beta cell apoptosis. INS-1E cytokine-induced death, ATP luminescence, 48 h; percent of positive-control rescue, neutral wells zero. 0.8% of 300,000 active. protection from apoptosis, % (concentration not given with the values);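 active means Every replicate reaches about 75%, or at least half do and their mean reaches it too, limit read from the data; inconclusive means At least half of replicates reach the limit but their mean does not; inactive means Under half of replicates reach the limit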;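 further: 0% = cytokine-treated negative control wells and 100% = positive control rescue; higher means more ATP so stronger rescue from cytokine killing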
Mdm2-MdmX inh: disrupts the human Mdm2-MdmX interaction; O15151+Q00987; SaOS-2 split-luciferase Mdm2/MdmX complementation, luminescence; inhibition, % at 8 µM; 3% of 330,000 active; AID 485346;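 active means inhibition of at least 50% at 8 µM in the primary screen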
PAX8 reporter: PAX8 transcriptional activity inhibition. RMG-I TPO-luciferase reporter, SteadyGlo, 24 h. inhibition, % at 12.6 µM. 1.2% of 360,000 active. AID 652154;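 active means mean replicate inhibition at least 60% with every replicate also reaching 60%; inconclusive means only one of the two criteria is met; inactive means mean below 60% and not all replicates reaching 60%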;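 further: luciferase light reporting Pax8 driven TPO promoter activity; plate controls were median of neutral control wells for no effect and mitoxantrone controls for full effect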
Mdm2 MdmX conf: confirmation of human Mdm2/MdmX interaction inhibitors. shares compounds with Mdm2-MdmX inh. Mdm2-MdmX binding, luminescent assay. inhibition, % at 8 µM. 55% of 10,000 active. AID 489028; in the data active means inhibition above about 40%
FLuc counter: inhibits full-length luciferase, flagging false Mdm2/MdmX hits; shares compounds with Mdm2-MdmX inh; SaOS-2 full-length luciferase counterscreen, luminescence; inhibition, % at 8 µM; 77% of 6,200 active; AID 504607;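 active means mean inhibition at 8 µM reaching about 37%, which flags the compound as non-specific, limit read from the data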;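 further: p53-null SaOS-2 cells with luciferase driven by a doxycycline-inducible promoter; compound on cells about two nights before reading with doxycycline added after day one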
Numbers without * were called inactive; ? = inconclusive; · = not tested or not shown. Shown are actives, neighbours in structure and some others; about 4% of the full set was active somewhere.

SMILES | CSC inhib | Gli-Sufu block | Shn3 inh set2 | Beta cell apopt | Mdm2-MdmX inh | PAX8 reporter | Mdm2 MdmX conf | FLuc counter
CN(C)CCN(C(=O)/C=C/c1cccs1)c1nc2c(F)cc(F)cc2s1 | 0 | -3 | 55 | 25 | 69* | 97* | 42* | 29
COc1ccc(OCC(=O)Nc2ccccc2-c2ccccc2)cc1 | 53 | -10 | 6 | · | 53* | 22 | 59* | 62*
Cc1ccc(/C=C/C(=O)c2c(C)cc(C)[nH]c2=O)cc1 | · | 0 | -58 | · | 70* | · | 45* | 51*
CN(C)C(=O)C[C@@H]1C[C@@H]2c3cc(NC(=O)CC4CC4)ccc3O[C@@H]2[C@H](CO)O1 | · | · | · | · | · | -8 | · | ·
C[C@@H]1CN([C@H](C)CO)C(=O)Cc2cc(NC(=O)Nc3ccc(C(F)(F)F)cc3)ccc2O[C@H]1CN(C)Cc1ccc(Cl)c(Cl)c1 | · | · | · | · | · | -10 | · | ·
c1ccc(-c2nc(NCc3ccco3)c3ccccc3n2)nc1 | -6 | -7 | 21 | 101* | 65* | · | -8 | ·
O=C(NNc1cccc(Cl)n1)c1ccccc1CC[N+](=O)[O-] | -2 | 0 | 19 | 1 | 92* | 14 | -9 | ·
Cc1cccc(NC(=O)CSc2nc3ccccc3nc2N2CC(C)OC(C)C2)c1 (stereo not given) | 7 | -15 | 15 | 4 | 24 | 14 | · | ·
CCNc1nc(NC(C)(C)C)nc(N2CCCC2)n1 | · | 26 | 31 | 28 | 25 | · | · | ·
CSc1ccc(COC(=O)c2cc([N+](=O)[O-])ccc2N2CCOCC2)cc1 | 60 | 42 | 36 | 68 | 61* | 96* | 77* | 113*
CCc1ccc(C(=O)C(C)OC(=O)Cc2n[nH]c(=O)c3ccccc23)cc1 (stereo not given) | · | 2 | -6 | 16 | 59* | 29 | 74* | 58*
Cc1cccc(N2CCN(C(=O)c3ccc(Cl)c(S(=O)(=O)NCc4ccco4)c3)CC2)c1C | 51 | 10 | 4 | 4 | 70* | · | 74* | 42*
O=C(C[C@@H]1CC[C@H](NC(=O)Nc2ccc(C(F)(F)F)cc2)[C@H](CO)O1)NCc1cccc(F)c1 | · | · | · | · | · | 29 | · | ·
NC1=NC(=Nc2cccc(Cl)c2)c2ccccc21 | 20 | -6 | 7 | -6 | 51* | 16 | 16 | ·
C[C@@H]1CN([C@H](C)CO)C(=O)Cc2cc(NC(=O)Nc3ccccc3)ccc2O[C@@H]1CN(C)S(=O)(=O)c1ccc(Cl)cc1 | · | · | · | · | · | -1 | · | ·
O=C(Nc1ccc(F)cc1F)c1cccc(C(=O)Nc2ccc(F)cc2F)n1 | 56 | 28 | 50 | 69 | 95* | -3 | 87* | 50*
C[C@@H]1CN([C@H](C)CO)C(=O)c2cc(NC(=O)C3CCCCC3)ccc2O[C@H]1CN(C)S(=O)(=O)c1ccc(Cl)cc1 | · | · | · | · | · | 9 | · | ·
Cc1ccc(S(=O)(=O)Oc2ccccc2/C=N/NC(N)=S)cc1 | 52 | 36 | 20 | 37 | 54* | · | 56* | 45*
COc1ccc(/C=C/c2ccc3cccc(O)c3n2)c(OC)c1OC | 73 | -7 | 19 | 31 | 100* | -10 | 18 | ·
CCOC(=O)C1=C(C)OC(N)=C(C#N)C1c1cc2cc(C)ccc2nc1N1CCCCC1 (stereo not given) | 7 | -10 | -9 | -8 | -21 | -51 | · | ·
O=C(c1ccncc1)N1CC2(C1)[C@H](c1ccccc1)[C@@H](CO)N2CC1CCOCC1 | · | · | · | · | · | -1 | · | ·
CNC(=O)CN(c1ccc(OC)cc1)S(=O)(=O)c1ccc(F)cc1 | -9 | 5 | 3 | -12 | 7 | -6 | · | ·
C#CCOCCOCCOCCNc1nc(N2CCN(C(=O)CCCCCCCCCCNC(=O)[C@@H](CCSC)n3cc(CCO)nn3)CC2)nc(N2CCN(C(=O)CCCCCCCCCCNC(=O)[C@@H]([C@H](C)O)n3cc(C)nn3)CC2)n1 | -7 | 21 | 16 | -2 | 25 | 45 | · | ·
CCOC(=O)N1CCN(S(=O)(=O)c2ccc(C(=O)Nc3sc4c(c3C(N)=O)CC(C)(C)NC4(C)C)cc2)CC1 | 4 | 21 | -8 | -7 | 31 | -5 | · | ·
COc1cc(OC)c2c(-c3cccc(-c4ccc(CO)cc4)c3)cc(=O)oc2c1 | · | 70* | 10 | · | 74* | · | 63* | 62*
SMILES | CSC inhib | Gli-Sufu block | Shn3 inh set2 | Beta cell apopt | Mdm2-MdmX inh | PAX8 reporter | Mdm2 MdmX conf | FLuc counter
Oc1[nH]c2ccc(Br)cc2c1N=NC(=S)Nc1ccc(F)cc1 | 82* | -14 | 20 | 29 | 71* | 70* | 70* | 43*
CC(C)NC(=O)N1[C@H](CN(C)C(=O)c2ccccc2)[C@@H](c2ccccc2)[C@@H]1CO | · | · | · | · | · | -15 | · | ·
O=C(N1CCN(c2ccccn2)CC1)N1c2ccccc2Sc2ccccc21 | 73 | 16 | 49 | 12 | 79* | ? | 68* | 78*
CCC(=O)Nc1ccc2c(c1)OC[C@@H](C)N(Cc1ccccc1OC)C[C@@H](C)[C@@H](OC)CN(C)C2=O | · | · | · | · | · | -7 | · | ·
COc1ccc(-n2cc(-c3ccccc3)c3c(N4CCN(CCO)CC4)ncnc32)cc1 | -4 | -2 | 1 | 2 | 51* | · | 16 | ·
Cc1ccc(-c2nc(SCC(=O)Nc3cc(C)on3)c3c(=O)n(C)c(=O)n(C)c3n2)cc1 | 29 | 1 | 31 | -2 | 77* | · | 18 | ·
O=C(Nc1ccc(Cl)cc1)c1nc[nH]c1C(=O)NCCN(CCNC(=O)c1[nH]cnc1C(=O)Nc1ccc(Cl)cc1)CCNC(=O)c1[nH]cnc1C(=O)Nc1ccc(Cl)cc1 | 101* | 3 | 10 | 104* | 100* | · | 98* | 56*
CN1[C@@H]2Cn3c(ccc(-c4ccncc4)c3=O)[C@H]1[C@@H](C(=O)Nc1nccs1)[C@@H]2CO | · | · | · | · | · | -12 | · | ·
Cc1[nH]c2c(ccc3ccccc32)c1C1C(CCN)C1(C)C (stereo not given) | 62 | 9 | 13 | ? | 61* | 5 | 40* | 77*
CN(C)CC#Cc1ccc([C@@H]2[C@H]3CN(C(=O)C4CCCC4)CCCCN3[C@H]2CO)cc1 | · | · | · | · | · | 1 | · | ·
CC(C)NC(=O)Nc1cccc2c1O[C@H](CN(C)C(=O)Nc1ccc(F)cc1)[C@H](C)CN([C@H](C)CO)C2=O | · | · | · | · | · | -8 | · | ·
O=C(Nc1nc(-c2ccccn2)cs1)C1COc2ccccc2O1 (stereo not given) | 38 | -9 | 90* | -1 | 65* | 31 | 71* | 56*
COCCN=c1scc(-c2ccco2)n1/N=C/c1ccc(O)c(O)c1O | 1 | 6 | 46 | -8 | 2 | 27 | · | ·
COc1cc2sc(-c3ccccc3OC)c(-c3ccc(OCCN4CCOCC4)cc3)c2cc1OC | · | 5 | 15 | · | 61* | · | 9 | ·
COc1ccc(-c2cc(C(=O)Nc3ccccc3N3CCOCC3)c3ccccc3n2)cc1OC | 40 | 18 | 21 | 15 | 53* | 44 | 58* | 75*
CCOc1cc(/C=C/C(=O)c2ccc(O)cc2)ccc1OCC(=O)N(C)C | -7 | 8 | 8 | -10 | 50 | 29 | · | ·
C=CCNc1nc(-c2ccccn2)nnc1-c1ccccc1 | -13 | 48 | 91* | 4 | 55* | ? | 60* | 41*
